Measurements taken from PubChem BioAssay (EPA / NIEHS).
Results filed as inconclusive are left out. Calls of active or inactive are those of the source. Rule for the calls, unless noted: active = hit-call score of the fitted dose curve at least 0.9, where 1 is the maximum; inconclusive = response in the unintended direction; inactive = score below 0.9.

Assays:
[1] = molecular target: human Peroxisome Proliferator-activated Receptor alpha (PPARa), PPARA (gene 5465) (UniProt Q07869); test: ATG_PPARa_TRANS: Attagene TRANS-FACTORIAL HepG2 Assay for human Peroxisome Proliferator-activated Receptor alpha (PPARa) (AID 2283001)
Procedure, shortened: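 Gain-of-signal endpoint: reporter mRNA induction relative to DMSO, detected by fluorescent RT-PCR and capillary electrophoresis. HepG2 cells transiently carried GAL4-UAS-driven reporter units plus NR-Gal4 fusion; exposure lasted 24 h.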

[2] = molecular target: human Peroxisome Proliferator-activated Receptor delta (PPARd), PPARD (gene 5467) (UniProt Q03181); test: ATG_PPARd_TRANS: Attagene TRANS-FACTORIAL HepG2 Assay for human Peroxisome Proliferator-activated Receptor delta (PPARd) (AID 2283002)
Procedure, shortened: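 Multiplexed trans-activation format: HepG2 liver cells expressing exogenous NR-Gal4 chimeras and GAL4-UAS reporters were exposed for 24 h. Reporter mRNA was detected by RT-PCR with capillary electrophoresis fluorescence; activity fitted as gain of signal relative to DMSO.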

[3] = molecular target: Peroxisome proliferator-activated receptor gamma (Homo sapiens) (UniProt P37231); test: ATG_PPARg_TRANS: Attagene TRANS-FACTORIAL HepG2 Assay for human Peroxisome Proliferator-activated Receptor-gamma (PPARg) (AID 2283007)
Procedure, shortened: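 After 24 h of chemical exposure, transfected HepG2 cells carrying PPARγ-Gal4 chimera reporter constructs are lysed for RNA. Reporter transcripts are measured by RT-PCR and capillary electrophoresis with fluorescent labelling, and gain of signal is fitted versus DMSO.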

[4] = molecular target: Nuclear receptor subfamily 1 group I member 2 (Homo sapiens) (UniProt O75469); test: ATG_PXR_TRANS: Attagene TRANS-FACTORIAL HepG2 Assay for human Pregnane X Receptor (PXR) (AID 2283008)
Procedure, shortened: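 Read-out is fluorescence of labelled reporter cDNA fragments separated by capillary electrophoresis after RT-PCR and HpaI digestion. Source: HepG2 cells carrying PXR-GAL4/UAS reporter constructs, treated 24 h; activity fitted upward relative to DMSO.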

[5] = molecular target: human RAR-related Orphan Receptor gamma (RORg), RORC (gene 6097) (UniProt P51449); test: ATG_RORg_TRANS: Attagene TRANS-FACTORIAL HepG2 Assay for human RAR-related Orphan Receptor gamma (RORg) (AID 2283011)
Procedure, shortened: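 Transient MRTU transfection of HepG2 (TRANS format, exogenous NR-Gal4 chimera). 24 h dosing. Total RNA → oligo(dT) RT → PCR → 6-FAM labelling → HpaI cut → CE. Gain vs DMSO.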

[6] = molecular target: Retinoic acid receptor RXR-alpha (Homo sapiens) (UniProt P19793); test: ATG_RXRa_TRANS: Attagene TRANS-FACTORIAL HepG2 Assay for human Retinoid X Receptor alpha (RXRa) (AID 2283012)
Procedure, shortened: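 HepG2 cells transiently transfected with GAL4-UAS reporter units and chimeric RXRa-Gal4 protein, treated 24 h. Reporter mRNA measured by RT-PCR, fluorescent labelling, HpaI digestion and capillary electrophoresis. Induction fitted against DMSO.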

[7] = molecular target: human Retinoid X Receptor beta (RXRb), RXRB (gene 6257) (UniProt P28702); test: ATG_RXRb_TRANS: Attagene TRANS-FACTORIAL HepG2 Assay for human Retinoid X Receptor beta (RXRb) (AID 2283013)
Procedure, shortened: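 HepG2 cells were transiently transfected with multiplexed GAL4-UAS reporters and a chimeric RXRb-Gal4 construct, then exposed for 24 h. Reporter mRNA was quantified by RT-PCR, FAM labeling, HpaI digestion and capillary electrophoresis; gain of signal was scored against DMSO.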

[8] = molecular target: human Thyroid Receptor alpha (THRa1), THRA (gene 7067) (UniProt P10827); test: ATG_THRa1_TRANS: Attagene TRANS-FACTORIAL HepG2 Assay for human Thyroid Receptor alpha (THRa1) (AID 2283014)
Procedure, shortened: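 Transient HepG2 transfection, NR-Gal4 chimera driving GAL4-UAS reporters; 24 h compound exposure; total RNA, oligo(dT) RT, PCR, fluorescent primer extension, capillary electrophoresis. Upward direction vs DMSO control.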

[9] = BSK_4H_Eotaxin3: BioMAP Diversity Plus: 4H Assay for Eotaxin 3 Biomarker Activity (AID 2283000; active = hit-call score of the fitted dose curve at least 0.9, where 1 is the maximum; inactive = score below 0.9;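 note: CCL26 protein level quantified by ELISA in parallel with SRB cytotoxicity check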); settings: primary human endothelial cells (HUVEC); actives raise or lower the signal
Procedure, shortened: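 Readout is Eotaxin-3 (CCL26) level by ELISA in primary human umbilical vein endothelial cells harvested 24 h after chemical exposure; activity fitted in both directions against DMSO control.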

[10] = read-out: Intercellular Adhesion Molecule 1 (ICAM1), ICAM1 (gene 3383); test: BSK_3C_ICAM1: BioMAP Diversity Plus: 3C Assay for Intercellular Adhesion Molecule 1 (ICAM1) Biomarker Activity (AID 2283003; active = hit-call score of the fitted dose curve at least 0.9, where 1 is the maximum; inactive = score below 0.9); settings: primary human endothelial cells (HUVEC); actives raise or lower the signal
Procedure, shortened: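 HUVEC primary cells stimulated under 3C conditions; ICAM1 measured by ELISA 24 h after compound dosing. Curves fitted bidirectionally against the DMSO baseline. Overt cytotoxicity checked by SRB staining of parallel cultures.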

[11] = BSK_3C_Proliferation: Cell Proliferation Assessment in the BioMAP Diversity Plus: 3C Assay (AID 2283006; active = hit-call score of the fitted dose curve at least 0.9, where 1 is the maximum; inactive = score below 0.9); settings: primary human endothelial cells (HUVEC)
Procedure, shortened: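 Subconfluent HUVEC (3C system) cultured with chemical; relative cell number read at 48 h by sulforhodamine B total-protein staining (0.1% SRB after 10% TCA fixation, 560 nm). Bidirectional fit relative to DMSO.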

[12] = read-out: E-selectin (Homo sapiens) (UniProt P16581); test: BSK_3C_Eselectin: BioMAP Diversity Plus: 3C Assay for Eselectin Biomarker Activity (AID 2283015; active = hit-call score of the fitted dose curve at least 0.9, where 1 is the maximum; inactive = score below 0.9;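 note: cell surface E-selectin protein quantified by ELISA 24 h after dosing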); settings: primary human endothelial cells (HUVEC); actives raise or lower the signal
Procedure, shortened: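 HUVEC, 3C stimulation; compound exposure 24 h; E-selectin by ELISA; gain- or loss-of-signal fitted bidirectionally vs DMSO baseline.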

[13] = read-out: Interleukin-1 alpha (IL1a), IL1A (gene 3552); test: BSK_BE3C_IL1a: BioMAP Diversity Plus: BE3C Assay for Interleukin-1 alpha (IL1a) Biomarker Activity (AID 2283016; active = hit-call score of the fitted dose curve at least 0.9, where 1 is the maximum; inactive = score below 0.9); settings: primary human bronchial epithelial cells; actives raise or lower the signal
Procedure, shortened: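 Human primary bronchial epithelial cells, 24 h chemical exposure; IL-1a quantified by ELISA, fitted bidirectionally against DMSO. Cytotoxicity assessed in parallel by SRB total-protein staining at the time of measurement.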

[14] = read-out: Monocyte Chemoattractant Protein-1 (MCP1), CCL2 (gene 6347); test: BSK_3C_MCP1: BioMAP Diversity Plus: 3C Assay for Monocyte Chemoattractant Protein-1 (MCP1) Biomarker Activity (AID 2283017; active = hit-call score of the fitted dose curve at least 0.9, where 1 is the maximum; inactive = score below 0.9); settings: primary human endothelial cells (HUVEC); actives raise or lower the signal
Procedure, shortened: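 HUVEC, 3C system; 24 h chemical exposure; MCP-1 by ELISA; bidirectional curve fit vs DMSO baseline.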

[15] = read-out: Monocyte Chemoattractant Protein-1 (MCP1), CCL2 (gene 6347); test: BSK_4H_MCP1: BioMAP Diversity Plus: 4H Assay for Monocyte Chemoattractant Protein-1 (MCP1) Biomarker Activity (AID 2283018; active = hit-call score of the fitted dose curve at least 0.9, where 1 is the maximum; inactive = score below 0.9); settings: primary human endothelial cells (HUVEC); actives raise or lower the signal
Procedure, shortened: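 Human umbilical vein endothelial cells (4H system) exposed to chemicals for 24 h in 96-well format. MCP-1 measured by ELISA; bidirectional fitting against DMSO, with SRB total-protein staining in parallel cultures for cytotoxicity.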

[16] = read-out: Human Leukocyte Antigen - DR isotype (HLADR), HLA-DRA (gene 3122); test: BSK_3C_HLADR: BioMAP Diversity Plus: 3C Assay for Human Leukocyte Antigen - DR isotype (HLADR) Biomarker Activity (AID 2283019; active = hit-call score of the fitted dose curve at least 0.9, where 1 is the maximum; inactive = score below 0.9;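 note: ELISA of cell-surface HLA-DR on HUVEC 24 h after dosing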); settings: primary human endothelial cells (HUVEC); actives raise or lower the signal
Procedure, shortened: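 HUVEC, 3C stimulation, 24 h post-dose; HLA-DR by ELISA; bidirectional curve fit vs DMSO baseline; gain or loss of signal scored.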

[17] = molecular target: Retinoic acid receptor alpha (Homo sapiens) (UniProt P10276); test: ATG_RARa_TRANS: Attagene TRANS-FACTORIAL HepG2 Assay for human Retinoic Acid Receptor alpha (RARa) (AID 2283005)
Procedure, shortened: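 HepG2 cells transiently transfected with multiple reporter units expressing chimeric RARα-GAL4 fusion, with GAL4-UAS-driven reporters. After 24 h compound exposure, reporter mRNA induction quantified by RT-PCR and capillary electrophoresis with fluorescent labeling; gain-of-signal fitted relative to DMSO control.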

[18] = molecular target: human Retinoic Acid Receptor gamma (RARg), RARG (gene 5916) (UniProt P13631); test: ATG_RARg_TRANS: Attagene TRANS-FACTORIAL HepG2 Assay for human Retinoic Acid Receptor gamma (RARg) (AID 2283009)
Procedure, shortened: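 HepG2 transiently transfected with GAL4-UAS reporter units and chimeric NR-Gal4 constructs; 24 h compound exposure. Reporter mRNA quantified by RT-PCR, FAM labeling, HpaI digestion and capillary electrophoresis; gain-of-signal versus DMSO.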

[19] = molecular target: human RAR-related Orphan Receptor beta (RORb), RORB (gene 6096) (UniProt Q92753); test: ATG_RORb_TRANS: Attagene TRANS-FACTORIAL HepG2 Assay for human RAR-related Orphan Receptor beta (RORb) (AID 2283010)
Procedure, shortened: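 HepG2 cells transiently transfected with GAL4-UAS reporter units expressing chimeric NR-Gal4 protein; reporter mRNA measured 24 h after dosing by RT-PCR, 6-FAM labelling and capillary electrophoresis. Gain-of-signal fitted relative to DMSO baseline.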

[20] = molecular target: human Retinoic Acid Receptor beta (RARb), RARB (gene 5915) (UniProt P10826); test: ATG_RARb_TRANS: Attagene TRANS-FACTORIAL HepG2 Assay for human Retinoic Acid Receptor beta (AID 2283004)
Procedure, shortened: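 Readout is reporter mRNA induction: RNA reverse-transcribed, PCR-amplified, FAM-labelled, HpaI-cut and resolved by capillary electrophoresis. Transiently transfected HepG2 cells carrying exogenous NR–Gal4 chimeras were dosed for 24 h; activity fitted upward relative to DMSO.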

Measured: AC50

Sequence of human Peroxisome Proliferator-activated Receptor alpha (PPARa), PPARA (gene 5465) (Q07869 whole entry, looked up, the tested form may be a part): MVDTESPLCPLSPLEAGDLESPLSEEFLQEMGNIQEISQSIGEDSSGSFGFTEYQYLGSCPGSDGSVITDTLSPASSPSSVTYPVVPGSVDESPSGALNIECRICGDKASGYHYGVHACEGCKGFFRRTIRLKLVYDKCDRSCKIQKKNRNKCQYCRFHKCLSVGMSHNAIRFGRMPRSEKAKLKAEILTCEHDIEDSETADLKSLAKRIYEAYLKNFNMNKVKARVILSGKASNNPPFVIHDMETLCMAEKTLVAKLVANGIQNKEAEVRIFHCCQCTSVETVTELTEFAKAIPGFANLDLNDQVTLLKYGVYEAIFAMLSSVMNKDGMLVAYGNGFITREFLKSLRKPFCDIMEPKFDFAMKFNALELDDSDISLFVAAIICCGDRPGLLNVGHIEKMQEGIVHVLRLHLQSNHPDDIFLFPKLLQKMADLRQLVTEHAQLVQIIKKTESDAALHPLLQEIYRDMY
Sequence of Nuclear receptor subfamily 1 group I member 2 (Homo sapiens) (O75469 whole entry, looked up, the tested form may be a part): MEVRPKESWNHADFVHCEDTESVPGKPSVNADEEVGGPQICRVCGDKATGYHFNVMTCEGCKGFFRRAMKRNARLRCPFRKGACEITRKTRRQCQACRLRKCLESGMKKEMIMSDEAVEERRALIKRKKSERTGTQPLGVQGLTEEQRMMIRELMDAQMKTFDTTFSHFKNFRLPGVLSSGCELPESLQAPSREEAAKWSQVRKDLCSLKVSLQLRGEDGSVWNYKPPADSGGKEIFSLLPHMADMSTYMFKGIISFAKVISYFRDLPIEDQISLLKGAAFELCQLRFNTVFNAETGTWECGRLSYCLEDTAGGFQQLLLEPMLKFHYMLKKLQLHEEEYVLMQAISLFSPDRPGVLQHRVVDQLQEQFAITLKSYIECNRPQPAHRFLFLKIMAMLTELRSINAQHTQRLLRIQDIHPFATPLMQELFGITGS
Sequence of human RAR-related Orphan Receptor gamma (RORg), RORC (gene 6097) (P51449 whole entry, looked up, the tested form may be a part): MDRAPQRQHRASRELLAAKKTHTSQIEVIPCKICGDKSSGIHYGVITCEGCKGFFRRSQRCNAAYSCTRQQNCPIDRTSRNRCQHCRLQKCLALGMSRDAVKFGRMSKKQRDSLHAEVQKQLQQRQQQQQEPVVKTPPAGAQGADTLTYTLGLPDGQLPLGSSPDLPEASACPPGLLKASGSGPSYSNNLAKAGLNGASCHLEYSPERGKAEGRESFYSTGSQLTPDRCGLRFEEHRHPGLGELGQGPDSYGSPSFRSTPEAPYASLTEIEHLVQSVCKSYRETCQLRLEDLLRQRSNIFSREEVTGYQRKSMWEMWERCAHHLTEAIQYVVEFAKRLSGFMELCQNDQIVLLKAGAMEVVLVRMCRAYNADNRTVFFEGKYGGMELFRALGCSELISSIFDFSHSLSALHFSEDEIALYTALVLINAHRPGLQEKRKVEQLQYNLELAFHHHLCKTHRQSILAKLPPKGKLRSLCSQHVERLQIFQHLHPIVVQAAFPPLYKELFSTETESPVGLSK
Sequence of human RAR-related Orphan Receptor beta (RORb), RORB (gene 6096) (Q92753 whole entry, looked up, the tested form may be a part): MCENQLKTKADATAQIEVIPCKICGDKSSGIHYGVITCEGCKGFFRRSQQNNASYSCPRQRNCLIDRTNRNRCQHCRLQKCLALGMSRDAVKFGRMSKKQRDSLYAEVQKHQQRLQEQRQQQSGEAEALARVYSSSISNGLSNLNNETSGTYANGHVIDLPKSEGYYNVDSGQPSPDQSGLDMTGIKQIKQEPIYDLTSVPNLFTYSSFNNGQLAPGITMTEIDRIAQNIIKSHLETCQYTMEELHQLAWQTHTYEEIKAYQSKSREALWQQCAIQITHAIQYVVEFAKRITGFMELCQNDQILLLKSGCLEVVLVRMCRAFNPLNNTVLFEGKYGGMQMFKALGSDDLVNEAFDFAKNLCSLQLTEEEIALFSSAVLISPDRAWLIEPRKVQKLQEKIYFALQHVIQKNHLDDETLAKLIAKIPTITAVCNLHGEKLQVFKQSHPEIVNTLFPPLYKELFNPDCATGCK
Sequence of human Retinoid X Receptor beta (RXRb), RXRB (gene 6257) (P28702 whole entry, looked up, the tested form may be a part): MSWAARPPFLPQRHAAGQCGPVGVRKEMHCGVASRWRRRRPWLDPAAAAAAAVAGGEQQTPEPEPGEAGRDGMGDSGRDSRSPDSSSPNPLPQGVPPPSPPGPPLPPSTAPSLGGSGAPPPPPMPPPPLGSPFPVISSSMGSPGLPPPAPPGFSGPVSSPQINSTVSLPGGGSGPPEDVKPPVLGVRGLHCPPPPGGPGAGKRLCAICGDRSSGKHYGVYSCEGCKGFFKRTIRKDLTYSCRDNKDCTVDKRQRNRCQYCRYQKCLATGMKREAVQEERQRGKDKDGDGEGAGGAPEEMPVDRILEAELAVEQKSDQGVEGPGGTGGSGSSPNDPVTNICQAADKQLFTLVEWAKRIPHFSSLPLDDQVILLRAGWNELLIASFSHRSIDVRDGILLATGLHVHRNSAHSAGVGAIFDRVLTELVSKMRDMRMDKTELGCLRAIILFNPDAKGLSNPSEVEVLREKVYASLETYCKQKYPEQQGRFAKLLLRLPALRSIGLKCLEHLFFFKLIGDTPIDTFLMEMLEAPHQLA
Sequence of Retinoic acid receptor RXR-alpha (Homo sapiens) (P19793 whole entry, looked up, the tested form may be a part): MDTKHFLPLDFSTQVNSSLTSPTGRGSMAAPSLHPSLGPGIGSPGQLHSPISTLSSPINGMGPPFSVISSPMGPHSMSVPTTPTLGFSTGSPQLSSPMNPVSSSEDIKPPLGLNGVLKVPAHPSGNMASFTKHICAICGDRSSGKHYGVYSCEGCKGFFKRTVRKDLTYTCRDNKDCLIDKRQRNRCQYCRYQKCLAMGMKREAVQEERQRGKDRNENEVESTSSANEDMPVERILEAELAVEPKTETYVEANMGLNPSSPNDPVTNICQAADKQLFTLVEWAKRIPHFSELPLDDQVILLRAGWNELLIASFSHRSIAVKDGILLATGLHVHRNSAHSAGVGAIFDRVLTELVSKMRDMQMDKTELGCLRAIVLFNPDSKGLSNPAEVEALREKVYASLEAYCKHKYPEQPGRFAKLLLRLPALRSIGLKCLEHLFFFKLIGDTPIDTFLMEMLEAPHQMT
Sequence of human Thyroid Receptor alpha (THRa1), THRA (gene 7067) (P10827 whole entry, looked up, the tested form may be a part): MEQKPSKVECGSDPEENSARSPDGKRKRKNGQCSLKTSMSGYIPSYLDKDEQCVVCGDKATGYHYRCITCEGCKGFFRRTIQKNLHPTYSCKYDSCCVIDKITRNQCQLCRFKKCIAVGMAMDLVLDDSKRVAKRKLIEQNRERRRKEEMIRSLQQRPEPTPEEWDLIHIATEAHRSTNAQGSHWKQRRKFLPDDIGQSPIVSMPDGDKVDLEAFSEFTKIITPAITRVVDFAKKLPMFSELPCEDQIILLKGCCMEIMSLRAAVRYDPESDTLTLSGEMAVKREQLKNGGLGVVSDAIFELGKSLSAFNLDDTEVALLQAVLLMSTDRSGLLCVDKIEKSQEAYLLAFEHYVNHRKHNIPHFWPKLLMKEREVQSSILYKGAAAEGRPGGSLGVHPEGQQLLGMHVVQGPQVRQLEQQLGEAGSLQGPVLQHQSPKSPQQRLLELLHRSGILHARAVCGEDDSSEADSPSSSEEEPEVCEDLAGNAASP
Sequence of human Peroxisome Proliferator-activated Receptor delta (PPARd), PPARD (gene 5467) (Q03181 whole entry, looked up, the tested form may be a part): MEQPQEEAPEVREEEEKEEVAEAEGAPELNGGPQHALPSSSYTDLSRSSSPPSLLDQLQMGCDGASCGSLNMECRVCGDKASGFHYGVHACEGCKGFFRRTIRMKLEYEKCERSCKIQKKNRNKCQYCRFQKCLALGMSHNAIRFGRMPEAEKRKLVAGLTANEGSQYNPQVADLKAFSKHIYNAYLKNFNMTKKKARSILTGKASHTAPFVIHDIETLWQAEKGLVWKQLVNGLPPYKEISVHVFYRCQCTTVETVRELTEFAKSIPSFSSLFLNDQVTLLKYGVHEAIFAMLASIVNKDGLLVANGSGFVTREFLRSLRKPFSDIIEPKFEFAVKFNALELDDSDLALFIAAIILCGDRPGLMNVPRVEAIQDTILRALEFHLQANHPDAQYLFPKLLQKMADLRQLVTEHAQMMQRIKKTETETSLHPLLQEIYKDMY
Sequence of Peroxisome proliferator-activated receptor gamma (Homo sapiens) (P37231 whole entry, looked up, the tested form may be a part): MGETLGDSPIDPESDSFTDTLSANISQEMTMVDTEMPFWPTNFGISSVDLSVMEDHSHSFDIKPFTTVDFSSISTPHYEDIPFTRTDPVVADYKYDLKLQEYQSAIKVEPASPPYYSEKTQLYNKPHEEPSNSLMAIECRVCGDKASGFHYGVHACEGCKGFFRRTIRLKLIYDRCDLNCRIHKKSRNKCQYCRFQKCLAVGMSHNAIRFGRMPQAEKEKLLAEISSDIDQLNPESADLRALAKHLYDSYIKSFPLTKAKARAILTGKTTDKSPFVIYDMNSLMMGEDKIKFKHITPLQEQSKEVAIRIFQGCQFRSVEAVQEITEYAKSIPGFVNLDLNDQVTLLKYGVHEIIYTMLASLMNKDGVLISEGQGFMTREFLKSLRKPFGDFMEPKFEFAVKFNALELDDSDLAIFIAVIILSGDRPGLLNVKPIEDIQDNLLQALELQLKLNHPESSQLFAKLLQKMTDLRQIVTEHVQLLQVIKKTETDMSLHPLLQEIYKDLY
Sequence of human Retinoic Acid Receptor gamma (RARg), RARG (gene 5916) (P13631 whole entry, looked up, the tested form may be a part): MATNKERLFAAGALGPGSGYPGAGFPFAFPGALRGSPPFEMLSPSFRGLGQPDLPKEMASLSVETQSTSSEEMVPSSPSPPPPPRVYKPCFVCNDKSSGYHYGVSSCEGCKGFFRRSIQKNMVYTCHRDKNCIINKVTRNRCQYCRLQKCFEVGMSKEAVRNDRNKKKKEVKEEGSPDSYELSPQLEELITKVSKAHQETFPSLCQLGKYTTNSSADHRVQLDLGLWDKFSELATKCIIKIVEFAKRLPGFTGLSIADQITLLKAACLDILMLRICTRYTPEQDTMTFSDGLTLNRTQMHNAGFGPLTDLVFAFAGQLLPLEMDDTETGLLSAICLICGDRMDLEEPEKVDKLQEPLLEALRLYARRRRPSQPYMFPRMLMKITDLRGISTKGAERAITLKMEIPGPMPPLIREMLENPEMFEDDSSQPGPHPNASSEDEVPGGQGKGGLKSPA

CCCCCCCCCCCCCCCCCC(=O)OCCCCCCCCCCCCCC(C)C
inactive: [1] | [2] | [3] | [4] | [5] | [6] | [7] | [8]

C=C(F)C(=O)OC(C(F)(F)F)C(F)(F)F
inactive: [9] | [10] | [11] | [12] | [13] | [14] | [15] | [16]

NC(N)=NC(N)=NCCc1ccccc1
inactive: [1] | [2] | [17] | [3] | [4] | [18] | [5] | [8]

NNC(=O)OCc1ccccc1
inactive: [1] | [2] | [3] | [4] | [19] | [5] | [6] | [7] | [8]

CN(C)CCC=C1c2ccccc2CCc2ccccc21
inactive: [1] | [2] | [3] | [5] | [6] | [8]
active: [4] 24 µM

ClCCOCCOCCCl
inactive: [1] | [2] | [20] | [17] | [3] | [19] | [5] | [6] | [7] | [8]

COc1ccc(OC)cc1
inactive: [1] | [2] | [3] | [5]

[O-]/[N+](=N\O)c1ccccc1
inactive: [1] | [2] | [4] | [5] | [7]
active: [3] 16.6 µM

CCCCCCC(C)O (stereo not given)
inactive: [1] | [2] | [3] | [4] | [6] | [7]

CC(=O)Nc1cc(S(=O)(=O)O)cc2cc(S(=O)(=O)O)c(N=Nc3ccccc3)c(O)c12
inactive: [1] | [2] | [3] | [18] | [19] | [5] | [6] | [7] | [8]
